Compounds with a hit are over-represented: about 0.32% of the library has one in this group of screens.
Menin-MLL TR inh – qHTS Assay for Inhibitors Targeting the Menin-MLL Interaction in MLL Related Leukemias: Competition With Texas Red Labeled MLL-derived Mutant Peptide; Potency, µM (titrated, usually from 61.6 µM), inactives show at the top dose FP activity change, negative = inhibition, hits mostly inhibitors; Menin + Texas Red MLL mutant peptide, fluorescence polarization; 0.23% of 270,000 active; AID 1768, 2009; O00255; active means well fitted inhibition curve with a large enough effect in the polarisation, with a control signal flat, not every such curve was filed as active; inconclusive means small, poorly fitted or top-dose-only effect, or effect the other way, or a change in a side signal; inactive means no such curve, though single readings can be large or run the other way; the % refers to the polarisation; further: potency means the concentration at half of the fitted maximal effect; % of control where 0% means no effect
TRPV1 potentiator – HTS Assay for Compounds that Act as Potentiators of the Vanilloid Receptor 1. AID 540277, 2011. potentiation, % at 8.33 µM. Transient receptor potential cation channel subfamily V member 1 (Homo sapiens), Q8NER1. 0.02% of 320,000 active. TRPV1-expressing cells, Fluo-8 calcium influx, capsaicin EC20 potentiation; in the data active means potentiation above about 80%; inconclusive means between about 30% and that limit; further: 0% is about no effect
Target sequence (Q8NER1 whole entry, looked up): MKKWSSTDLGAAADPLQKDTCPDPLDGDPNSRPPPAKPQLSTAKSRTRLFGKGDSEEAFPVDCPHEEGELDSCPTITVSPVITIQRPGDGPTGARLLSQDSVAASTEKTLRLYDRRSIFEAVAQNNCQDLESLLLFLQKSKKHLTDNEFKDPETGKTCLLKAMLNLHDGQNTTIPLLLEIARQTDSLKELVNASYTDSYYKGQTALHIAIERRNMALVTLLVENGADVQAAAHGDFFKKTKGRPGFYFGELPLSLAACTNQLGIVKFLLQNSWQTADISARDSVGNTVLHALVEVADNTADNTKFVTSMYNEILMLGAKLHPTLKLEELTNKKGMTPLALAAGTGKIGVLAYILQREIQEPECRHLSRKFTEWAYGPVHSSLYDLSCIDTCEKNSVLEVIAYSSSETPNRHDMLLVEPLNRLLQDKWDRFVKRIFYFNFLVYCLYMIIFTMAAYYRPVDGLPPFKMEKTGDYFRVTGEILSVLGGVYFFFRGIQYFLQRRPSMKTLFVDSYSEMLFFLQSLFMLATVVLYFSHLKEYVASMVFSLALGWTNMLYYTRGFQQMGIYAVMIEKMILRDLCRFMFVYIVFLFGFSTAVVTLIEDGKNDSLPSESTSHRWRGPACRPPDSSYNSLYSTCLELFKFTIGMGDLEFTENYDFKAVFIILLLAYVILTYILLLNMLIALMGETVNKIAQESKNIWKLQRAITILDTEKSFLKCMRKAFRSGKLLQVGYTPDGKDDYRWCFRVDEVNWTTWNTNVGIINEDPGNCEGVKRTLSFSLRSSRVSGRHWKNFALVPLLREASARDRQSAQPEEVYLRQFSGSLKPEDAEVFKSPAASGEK
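TRPV1-expressing cells were cultured overnight at 35.5C and loaded with Fluo-8 calcium dye for 40 to 90 min at room temperature. After a 10 s baseline, compound was added and calcium influx was read kinetically for 3 min (ex 480/em 520 nm).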
MLL CXXC-DNA inh – qHTS Fluorescence Polarization Assay for Inhibitors of MLL CXXC domain - DNA interaction. Histone-lysine N-methyltransferase 2A (Homo sapiens), Q03164. MLL-CXXC / FITC-HOXA9 DNA fluorescence polarization. Potency, µM (highest dose often 115 µM), without a hit: top-dose activity change, negative = inhibition, most hits filed as inhibitors. 0.037% of 290,000 active; active means well fitted inhibition curve with a large enough effect in the polarisation, with a control signal flat, not every such curve was filed as active; inconclusive means small, poorly fitted or top-dose-only effect, or effect the other way, or a change in a side signal; inactive means no such curve, though single readings can be large or run the other way; the % refers to the polarisation; further: potency means the concentration at half of the fitted maximal effect
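Fluorescence polarization: 7 uM MLL-CXXC (stock) preincubated 5 min with compounds, then 50 nM fluorescein-HOX-A9 DNA (stock) added; 30 min ambient. Buffer 50 mM Tris-HCl pH 7.5, 50 mM NaCl, 1 mM DTT, 0.05% BSA.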
TRPV1 ag – HTS Assay for Compounds that Act as Agonists of the Vanilloid Receptor 1; Transient receptor potential cation channel subfamily V member 1 (Homo sapiens), Q8NER1; TRPV1-expressing cells, Fluo-8 calcium influx, agonist mode; activation, % at 8.33 µM; 0.19% of 320,000 active; AID 540275, 2011; in the data active means activation above about 80%; inconclusive means between about 30% and that limit; further: 0% is about no effect
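Cells expressing TRPV1 were dye-loaded with Fluo-8 and read kinetically: 10 s baseline, 3 min after compound (agonist portion), then 2 min after EC20 capsaicin (allosteric enhancer portion). Calcium-bound dye fluorescence at 480/520 nm.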
Menin-MLL FL inh – qHTS Assay for Inhibitors Targeting the Menin-MLL Interaction in MLL Related Leukemias: Competition With Fluorescein Labeled MLL-derived Peptide | 290,000 tested, under 10 active | Fluorescence polarization, fluorescein-MLL peptide displacement from menin | FP activity change, % at 61.4 µM; active means well fitted curve in the direction sought with a large enough effect in the polarisation, not every such curve was filed as active; inconclusive means small, poorly fitted or top-dose-only effect, or effect the other way, or a change in a side signal; inactive means no such curve, though single readings can be large or run the other way; the % refers to the polarisation; further: % of control where 0% means no effect
Active calls of the source: *; u = inconclusive; x = not tested or not shown; [ ] = another dose, or the depositor's remark.

SMILES	Menin-MLL TR inh	TRPV1 potentiator	MLL CXXC-DNA inh	TRPV1 ag	Menin-MLL FL inh
COc1ccc(C2=Nn3c(nnc3-c3ccccc3OC)SC2)cc1OC	11µM*	-1	-6%	-6	5
CCOCC	-3%	x	x	x	-1
OC[C@H]1OC(O)[C@H](O)[C@@H](O)[C@@H]1O (some centres not stated)	-6%	x	x	x	-10
CCCCC/C=C\C/C=C\C/C=C\C/C=C\CCCCCC(=O)NCCCC(=O)O	0%	x	x	x	-1
Cn1c(SCC(=O)NCc2ccco2)nnc1-c1ccccc1	-3%	-5	3%	2	1
CCOC(=O)[C@H]1[C@H]2COc3ccc(Cl)cc3[C@@H]2N2C(=O)c3ccccc3NC(=O)[C@@]12C	x	1	x	u	x
O=C(c1ccc(Cl)c(Cl)c1)c1cnc(Nc2ccccc2)s1	22µM*	12	7%	-3	2
Cc1oc(/N=C/c2ccccc2)c(C#N)c1C	2%	5	5%	-1	7
CCN(CC)c1ccc(NC(=O)c2cnccn2)cc1S(=O)(=O)Nc1ccc(OC)cc1	u	20	0%	85*	-2
CCOc1ccc2nc(NC(=O)c3cccc(-c4cc5ccccc5oc4=O)c3)sc2c1	-28%	2	6%	0	1
CCN1C(=O)c2cccc3c(N)ccc(c23)C1=O	22%	6	u	198*	u
Cc1nc2cc(-c3cccc(F)c3)nn2c(C)c1CCC(=O)N1CCN(c2ccccn2)CC1	x	-14	23%	-2	0
CC(C)Nc1ccc(Nc2ccnc3cc4ccccc4cc23)cc1	x	x	u	x	4
Cc1cc(C)cc(NC(=O)c2ccc(S(=O)(=O)C(F)F)cc2)c1	18%	-2	0%	u	0
O[C@@H]1COC2[C@@H](O)CO[C@@H]21 (some centres not stated)	-4%	x	x	x	1
COc1ccc(-c2nc3c(c4c2C[C@H](c2ccccc2)OC4)CN(S(=O)(=O)c2ccc(C#N)cc2)CC3)c(C)c1	-3%[11.7 µM]	x	x	x	5[11.7 µM]
COc1cccc(-c2nnc3n2N=C(c2c(OC)cccc2OC)CS3)c1OC	1%	x	x	x	2
Cc1cc(N)ccc1N1CCCC1	28µM*	-17	u	-3	2
CSCC[C@H](NC(=O)[C@H](CC(C)C)NC(=O)CCNC(=O)[C@@H](NC(=O)[C@H](Cc1ccccc1)NC(=O)[C@H](CO)NC(=O)[C@@H](N)CC(=O)O)C(C)C)C(N)=O	-6%	x	x	x	7
CCc1ccc(/C=C2/SC(N3CCOCC3)=NC2=O)cc1	x	-2	1%	85*	1
O=C(Nc1ccc(Br)cc1)c1cc2ccccn2n1	x	-26	-10%	85*	3
Cc1ccc(S(=O)(=O)c2cc(OC(=O)c3ccco3)ccc2OC(=O)c2ccco2)cc1	x	5	148%	3	x
CC1CC=CC2C1C(=O)N(Cc1ccccc1)C2c1ccoc1 (configuration not stated)	4%	x	x	x	u
O=C(NCCc1ccc(Cl)cc1)c1cccs1	-2%	-13	4%	81*	-2
NCC(=O)N[C@@H](CCCN=C(N)N)C(=O)NCC(=O)N[C@@H](CC(=O)O)C(=O)N[C@@H](CO)C(=O)N1CCC[C@H]1C(=O)O	16%	x	x	x	1
SMILES	Menin-MLL TR inh	TRPV1 potentiator	MLL CXXC-DNA inh	TRPV1 ag	Menin-MLL FL inh
Cc1ncsc1CCC(=O)N1CCCC(Nc2ccc(C(C)C)cc2)C1 (configuration not stated)	x	0	8%	84*	x
c1ccc(-c2nn[nH]n2)c(Nc2cccc3c2CCCC3)c1	u	x	x	x	6
C/C(CCN1CCCc2nc(C)c(C)cc21)=N\O[C@@H](C)c1cn([C@H](CO)Cc2ccccc2)nn1	-17%[11.7 µM]	x	x	x	0[11.7 µM]
Cc1nn(C)c(C)c1CN(C)C(=O)C1(C)CC1(Br)Br (configuration not stated)	2%	-2	12%	-2	6
O=S(=O)(Nc1cc(O)cc2cccnc12)c1ccc(Cl)s1	u	x	x	x	7
CCc1cc(-c2oncc2-c2ccc(OC)cc2)c(O)cc1OC	71%	x	x	x	-2
Cc1ccc(N2C(=O)c3cccc4c(N)ccc(c34)C2=O)c2cccnc12	x	-8	u	94*	u
Cc1cc(C)cc(-n2nnnc2SCC(=O)Nc2nc(-c3ccc(Cl)cc3)cs2)c1	28µM*	0	-4%	-4	6
CC[C@H](C)[C@H](NC(=O)CNC(=O)[C@H](CCCNC(=N)N)NC(=O)[C@H](CO)NC(=O)[C@H](C)NC(=O)[C@H](Cc1ccc(O)cc1)NC(=O)[C@H](Cc1c[nH]c2ccccc12)NC(=O)[C@H](C)NC(=O)[C@@H]1CCCN1C(=O)[C@H](CC(N)=O)NC(=O)[C@@H](NC(=O)[C@H](CC(=O)O)NC(=O)[C@@H]1CCCN1C(=O)[C@@H](N)[C@@H](C)O)[C@@H](C)CC)C(=O)N[C@@H](CCCNC(=N)N)C(=O)N1CCC[C@H]1C(=O)N[C@H](C(=O)NCC(=O)N[C@@H](CCCNC(=N)N)C(=O)N[C@@H](Cc1ccccc1)C(N)=O)C(C)C	10%	x	x	x	0
Cc1nn(-c2ccccc2)nc1C(=O)NN	x	u	-3%	6	2
CCC[C@H](CN[C@@H](CNC)[C@H](C)CC)NCCc1cc(C(F)(F)F)cc(C(F)(F)F)c1	-4%	10	57%	12	2
CCOc1ccc(NC(=S)NC(=O)Cc2ccccc2)cc1	20%	11	-1%	87*	-1
CC(C)n1c(N2CCN(C(=O)Nc3ccc(Cl)cc3)CC2)nc2ccccc21	u	-15	0%	82*	2
CCN(CC)S(=O)(=O)c1ccc(C(=O)Nc2ccc(Cc3ccncc3)cc2)cc1	34%	2	11%	81*	-2
Cc1csc(NC(=O)CSc2nnc(C)s2)n1	2%	15	1%	-1	2
Cc1ccc(NC(=O)c2ccc(C)cc2)cc1	x	5	x	81*	x
COc1ccc(CNC(=O)C(C)c2ccc([N+](=O)[O-])cc2)cc1 (configuration not stated)	-10%	-21	-8%	80*	0

From PubChem BioAssay
